# Reference: PubChem BioAssay (NCI)
# Compounds without any hit were thinned out: in the full panel of roughly 83,000, 20% have a hit.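 Testing used 96-well plates and a 48-hour single-concentration exposure. Example: -40 means 40% of the starting cells died.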 Values without a mark were called inactive. Calls of active or inactive are those of the source. How the source made its calls: active means growth percent below 10; inactive means the rest.
# Experiments:
# Assay in all cases: NCI-60 one-dose screen, 48 h (100 = growth as untreated, 0 = no growth, -100 = all killed)
# Conditions in all cases: 10 µM unless noted
# DU-145 prostate = test system: DU-145 prostate
# K-562 leukemia = test system: K-562 leukemia
# MALME-3M melanoma = test system: MALME-3M melanoma
# MDA-MB-231 breast = test system: MDA-MB-231 breast
# RXF 393 renal = test system: RXF 393 renal
# SF-268 CNS = test system: SF-268 CNS
# SF-295 CNS = test system: SF-295 CNS
# SF-539 CNS = test system: SF-539 CNS
# UACC-257 melanoma = test system: UACC-257 melanoma
# M14 melanoma = test system: M14 melanoma
SMILES,growth (DU-145 prostate),growth (K-562 leukemia),growth (MALME-3M melanoma),growth (MDA-MB-231 breast),growth (RXF 393 renal),growth (SF-268 CNS),growth (SF-295 CNS),growth (SF-539 CNS),growth (UACC-257 melanoma),growth (M14 melanoma)
Nn1c(SCC(=O)Nc2ccc(Cl)cc2)nnc1-c1cc(F)c(Cl)cc1Cl,108%,77.4%,92.6%,81.8%,117%,97.4%,87.9%,92.9%,98.2%,96.9%
CCC[S@](=O)c1ccc2nc(NC(=O)OC)[nH]c2c1,106%,92.3%,104%,96.4%,115%,102%,99.9%,96.6%,69.3%,98.9%
COc1ccc(-c2nnc(N3CCN(C(=O)CN4CCN(c5ccc(OC)cc5)CC4)CC3)nc2-c2ccc(OC)cc2)cc1,-16.3% (active),-56.7% (active),-72.7% (active),8.6% (active),-34.8% (active),-32.4% (active),-60.6% (active),32%,-8.52% (active),-17.3% (active)
Nc1c(C(=O)Nc2ccccc2)sc2nc3c(cc12)CN(C(=O)OCc1ccccc1)CC3,59.4%,21.5%,52.3%,68.4%,68.2%,62.2%,40.7%,44.9%,59.6%,26.5%
CC(=O)OCC1SC(OC(C)=O)C(NC(=O)/C=C/CCl)C(OC(C)=O)C1OC(C)=O (stereo not given),104%,91.6%,99.6%,102%,108%,97.9%,111%,109%,83%,93.6%
Cn1cc(-c2ccc3c(c2)ncn3-c2ccc(CC(=O)Nc3cc(C(C)(C)C)on3)cc2)cn1,19.3%,9.77% (active),25.5%,11%,-25% (active),25.6%,37.2%,-15.8% (active),67.1%,19.5%
O=c1c2ccccc2n(CC(O)CN2CCCC2)c2c(Br)cccc12 (stereo not given),105%,92.9%,125%,129%,98.9%,94.8%,106%,94.9%,98.6%,98.7%
O=C(O)COc1ccc2c(=O)c3sc4c(=O)c5ccccc5c(=O)c4c3c(=O)c2c1,-89.6% (active),24.9%,-75.4% (active),45.2%,49.3%,44.7%,-97% (active),-45.7% (active),-3.61% (active),-95.6% (active)
COc1ccc(-c2[nH]c3ccccc3c2C=C(C#N)C#N)cc1,-10.1% (active),-5.54% (active),87.4%,17.6%,3.79% (active),25.1%,-50.4% (active),-26.8% (active),54.2%,1.05% (active)
COc1ccc(-c2cc(-c3nnc(SCC(=O)Nc4ccc(/C(C)=N\O)cc4)n3-c3ccccc3)c3cc(OC)ccc3n2)cc1,85%,48%,105%,46.1%,83.6%,71.4%,80.3%,82.6%,71%,70.1%
CCc1c(C(=O)N[C@@H](C(=O)OCc2ccccc2)C(C)O)[nH]c2ccc(Cl)cc12 (stereo not given in full),86.5%,104%,69.7%,61.3%,83.8%,84.3%,52.1%,71.4%,109%,88.3%
O=C1CC(c2ccc(O)c(O)c2)Oc2cc(O)c([C@@H]3O[C@H](CO)[C@@H](O)[C@H](O)[C@H]3O)c(O)c21 (stereo not given in full),105%,96.8%,110%,101%,103%,102%,103%,100%,106%,102%
Nc1ccc(C(=O)Nc2cccc(C(=O)Nc3ccc4c(O)c(N=Nc5ccc(N=Nc6ccc(S(=O)(=O)O)cc6)cc5)c(S(=O)(=O)O)cc4c3)c2)cc1,107%,88.1%,93.8%,101%,109%,102%,104%,102%,111%,97.3%
COCCOC(=O)COc1ccc(OC)cc1,103%,104%,97%,98.1%,104%,102%,99.5%,104%,96.3%,105%
O=C1C(Cl)=C(Nc2ccc3c(c2NC2=C(Cl)C(=O)c4ccccc4C2=O)C(=O)c2ccccc2C3=O)C(=O)c2ccccc21,-83.9% (active),16.6%,-85.1% (active),14.6%,48.5%,39.5%,23.8%,15%,-20.4% (active),-64.8% (active)
CCCCCCN1C(=O)CN=C1Nc1ccc2cc3ccc(NC4=NCC(=O)N4CCCCCC)cc3nc2c1,40.5%,-12.1% (active),71.5%,30.7%,11.6%,47.5%,82.7%,76.6%,103%,68.2%
Nc1ccc(C2=NN(C(=O)c3cc(-c4ccc(Cl)cc4)nc4ccccc34)C(c3ccc(Cl)cc3)C2)cc1 (stereo not given),27.2%,13.2%,63%,63.2%,-4.45% (active),55%,18.2%,8.98% (active),57.5%,6.28% (active)
COC(=O)[C@]1(C)CCC[C@]2(C)[C@H]3C[C@H]4C(C(C)C)=C[C@]3(CC[C@H]21)[C@@H]1C(=O)N(CCC#N)C(=O)[C@@H]14,99.4%,55.8%,103%,89.5%,86.7%,89.4%,99.5%,98%,85.4%,83.1%
CNCc1cccc2c1OCCOCCOCCN(CCN1CCOCC1)S(=O)(=O)c1ccc(cc1)-c1cnc(N)c(n1)C(=O)N2,45.7%,12.6%,93.8%,94.1%,14.8%,68%,68.1%,24.1%,98.7%,26.4%
COc1ccc(-c2nc(C#N)c(NCC(c3ccco3)N3CCCC3)o2)cc1 (stereo not given),49.2%,20.6%,51.2%,77.8%,14.8%,52.3%,24.2%,23.7%,55.2%,12.6%
CCOC(=O)c1c(C)nc2c(c1N)/C(=C/c1ccccn1)C(=O)N2Cc1ccccc1,12.6%,-16% (active),31.4%,14.1%,-76.4% (active),16.7%,65.6%,11.1%,35.1%,0.865% (active)
Cn1nc(C(F)(F)F)c(-c2cc(C(F)(F)F)cc(C(F)(F)F)c2)c1-c1ccc(OCc2ccc(Cl)cc2)cc1O,20.6%,1.63% (active),-15.9% (active),-31.5% (active),-14.5% (active),16.6%,-22.6% (active),2.13% (active),-7.16% (active),6.3% (active)
COc1cc(-c2csc(NC(=O)Nc3ccc(Cl)cc3)n2)cc(OC)c1OC,36.3%,9.22% (active),61.3%,45.5%,23.4%,51.2%,18%,48.8%,22.9%,21.1%
Cc1cccc2nc3c(n12)C(=O)C(=O)c1ccccc1-3,76.9%,28.9%,64.4%,63.9%,103%,80.8%,82.7%,69.3%,49.5%,67.1%
Cc1nc2sc(C(=O)Nc3cccc(Cl)c3C)c(N)c2cc1C(C)O (stereo not given),20%,7.36% (active),71%,47.5%,3.16% (active),47.9%,15%,-12.5% (active),46.9%,23.4%
